Screening results (PubChem)
Only some compounds are listed: those with a hit (about 2.4% of all), similar ones and a draw of the others.
D2 PAM-1 = HTS Assay for Positive Allosteric Modulators of the Human D2 Dopamine Receptor: Primary Screen for Potentiators; D(2) dopamine receptor (Homo sapiens), P14416; potentiation, % at 10 µM; HEK293 T-REx D2, calcium flux, EC20 dopamine potentiation; 340,000 tested, 0.34% active;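 active = potentiation over 3 SD above the plate norm, cut at about 30% in these data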
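Primary screen. Calcium kinetics in induced HEK293 T-REx D2 cells: compound pre-addition 180 s, EC20 dopamine, 180 s more.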
D2 ag-1 = HTS Assay for Allosteric Agonists of the Human D2 Dopamine Receptor: Primary Screen for Agonists; D(2) dopamine receptor (Homo sapiens), P14416; HEK293 T-REx D2 cells, calcium flux agonist mode; activation, % at 2 µM; 340,000 tested, 0.53% active; AID 485358, 2010;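 active = activation over 3 SD above normal in the single-dose calcium agonist read, cut at about 30% in these data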
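HEK293 Trex D2 cells, tetracycline-induced, o/n 30 C 5% CO2; no-wash Ca dye, RT 30–90 min; 10-cycle baseline, 23 nl cpd added, kinetic Ca read 180 s; agonist hits = positive Ca response.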
D2 ag-2 = Beta-Arrestin HTS for Positive Allosteric Modulators of the Human D2 Dopamine Receptor: Agonists; D(2) dopamine receptor (Homo sapiens), P14416; activation, % (no concentration beside the values); DiscoveRx PathHunter D2 beta-arrestin, luminescence, 90 min; 100% = 57 uM dopamine signal; 360,000 tested, 0.084% active; AID 624465, 2012; in the data active = activation above about 40%
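DiscoveRx PathHunter D2 beta-arrestin cells (2,100/well) attached overnight, then compound-stimulated 90 min at 37 C in HBSS/10 mM HEPES/0.1% Tween-20 buffer; beta-galactosidase complementation read by luminescence after 1 h at ambient temperature. Dopamine 57 uM final (EC100) as control.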
D2 PAM-2 = Beta-Arrestin HTS for Positive Allosteric Modulators of the Human D2 Dopamine Receptor: Potentiators | potentiation, % (no concentration beside the values) | 360,000 tested, 0.23% active | AID 624464, 2012 | DiscoveRx D2 beta-arrestin cells, luminescence, 90 min; 100% = 57 uM dopamine signal; in the data active = potentiation above about 50%
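PathHunter beta-arrestin assay in DiscoveRx D2 cells. Compounds were added with an EC20 of dopamine (50 nM final) for 90 min at 37 deg C. Luminescence was read 1 h after detection reagent, with 57 uM dopamine as the EC100 control.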
D2 antagonist = HTS Assay for Allosteric Antagonists of the Human D2 Dopamine Receptor: Primary Screen for Antagonists; 340,000 tested, 2% active; inhibition, % at 10 µM; HEK293 TREx D2 cells, calcium flux, dopamine EC80; in the data active = inhibition above about 30%; inactive = below that, where a call was filed
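Read-out: kinetic calcium fluorescence (1 cycle/s) in inducible HEK293 T-REx D2 cells after an EC80 dopamine addition that followed 180 s compound preincubation. Loss of the dopamine response indicates antagonism.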
D3 ag = qHTS of D3 Dopamine Receptor Agonist: D3 Dopamine Receptor B-arrestin Agonist Confirmatory Assay; shares compounds with D2 ag-1; DiscoveRx D3 beta-arrestin cells, luminescence, 90 min; Potency, µM (doses to about 76.9 µM), usual class: activators; 2,300 tested, 4% active; AID 720506, 2013; note: nearly all actives have a fitted effect of over 70% in size
Target sequence (P35462 whole entry, looked up): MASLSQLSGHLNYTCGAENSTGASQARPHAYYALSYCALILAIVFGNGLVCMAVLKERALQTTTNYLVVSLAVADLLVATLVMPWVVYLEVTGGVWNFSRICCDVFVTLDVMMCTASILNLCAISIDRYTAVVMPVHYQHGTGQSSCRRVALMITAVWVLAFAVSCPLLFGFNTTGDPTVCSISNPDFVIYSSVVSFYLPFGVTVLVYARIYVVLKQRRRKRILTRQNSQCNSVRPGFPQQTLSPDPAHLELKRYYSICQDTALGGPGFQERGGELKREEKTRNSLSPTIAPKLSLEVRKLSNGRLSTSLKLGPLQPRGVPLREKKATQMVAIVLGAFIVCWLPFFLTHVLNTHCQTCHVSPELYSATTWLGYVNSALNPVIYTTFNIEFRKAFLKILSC
D2 ag-3 = qHTS of D3 Dopamine Receptor Agonist: D2 Dopamine Receptor B-arrestin Agonist Counterscreen; shares compounds with D2 ag-1; DiscoveRx PathHunter D2 beta-arrestin, luminescence, 90 min; response scale: percent relative to full dopamine signal; Potency, µM (series often up to 76.9 µM), actives largely listed as activators; 2,300 tested, 5.9% active; AID 720507, 2013; note: nearly all actives have a fitted effect of over 70% in size
Numbers stand for hits. Unless noted, calls come from the whole dose curve; as a rule, active = well fitted activation curve with a large enough effect; inconclusive = small, poorly fitted or top-dose-only effect; inactive = flat fitted curve, though single readings scatter.

Results for Cc1cc(=O)oc(C)c1C(=O)N1CCN(Cc2ccc3c(c2)OCO3)CC1 ?
D2 PAM-1: inactive; D2 ag-1: inactive; D2 ag-2: inactive; D2 PAM-2: inactive; D2 antagonist: inactive; D3 ag: inactive; D2 ag-3: inactive

Results for Cc1ccc(OCC(=O)Nc2ccc3c(c2)nc(CCN2CCN(c4ccccn4)CC2)n3C)cc1 ?
D2 ag-2: inactive; D2 PAM-2: inactive

Results for Nc1c(Cl)ncnc1NCC(O)CO (centres undefined) ?
D2 PAM-1: inactive; D2 ag-1: inactive; D2 ag-2: inactive; D2 PAM-2: inactive; D2 antagonist: inactive; D3 ag: inactive; D2 ag-3: inactive

Results for COC(=O)c1cc(S(=O)(=O)NCCN2CCN(c3ccccc3F)CC2)c[nH]1 ?
D2 PAM-1: inactive; D2 ag-1: inactive; D2 ag-2: inactive; D2 PAM-2: inactive; D2 antagonist: 73.2; D3 ag: inactive; D2 ag-3: inactive

How did COc1ccccc1CNC(=O)c1cccc(S(=O)(=O)N2CCCC2)c1 do in these assays?
D2 PAM-1: inactive; D2 ag-1: inactive; D2 ag-2: inactive; D2 PAM-2: inactive; D2 antagonist: inactive

Results for CCCC(c1nnnn1CCOC)N1CCN(Cc2ccccc2)CC1 (centres undefined) ?
D2 PAM-1: inactive; D2 ag-1: 33; D2 ag-2: inactive; D2 PAM-2: inactive; D2 antagonist: inactive; D3 ag: inactive; D2 ag-3: inactive

What do the screens show for `O=C(NCCNC1CCCCC1)c1ccco1`?
D2 PAM-1: inactive; D2 ag-1: inactive; D2 ag-2: inactive; D2 PAM-2: inactive; D2 antagonist: inactive

What do the screens show for `Cc1cc(C)n(CCc2nc3c4ccccc4nc(N4CCN(c5ccccc5)CC4)n3n2)n1`?
D2 PAM-1: inactive; D2 ag-1: inactive
